High-throughput results as filed in PubChem.
GPR151 activ = activators of human GPR151, primary screen, cell-based, PathHunter beta-arrestin, luminescence | G-protein coupled receptor 151 (Homo sapiens), Q8TDV0 | PathHunter beta-arrestin GPR151 cells | activation, % at 11.2 µM | 650,000 tested, 1% active; in the data active = activation above about 4.9%
FBW7 act = FBW7 E3 ligase activators, primary screen, biochemical, AlphaScreen, human | AlphaScreen FBW7–phospho-cyclin E peptide binding, activator screen | normalized activity (activation), % at 26.1 µM | 650,000 tested, 0.13% active | AID 1259310, 2017; in the data active = normalized activity above about 1.9%;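 also: purified mutant Fbw7 with reduced substrate affinity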
MITF primary = MITF inhibitors, primary screen, biochemical, AlphaScreen, human | Microphthalmia-associated transcription factor (Homo sapiens), O75030 | AlphaScreen MITF homodimerization, bead proximity signal | inhibition, % at 2.6 µM | 650,000 tested, 0.91% active; in the data active = inhibition above about 50%
TEAD-YAP inh = TEAD-YAP interaction inhibition, primary screen, TEAD-YAP interaction inhibitor project, luminescence, HEK-TIYL cells. inhibition, % at 9.12 µM. 640,000 tested, 1.4% active. TEAD-Gal4/YAP UAS-luciferase luminescence; in the data active = inhibition above about 32%
GPR151 conf act = GPR151 activators, triplicate retest, confirmation, cell-based, PathHunter beta-arrestin, luminescence. shares compounds with GPR151 activ. GPR151 PathHunter beta-arrestin cells, 90 min; % of EA-reagent control over plate median. activation, % at 11.2 µM. 6,700 tested, under 10 active. AID 1508609, 2020;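 active = mean percent activation across replicates above the confirmation screen cutoff of 4.91%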
GPR119 counter = GPR119 activators in beta-arrestin cells, counter-screen for GPR151 activator project, cell-based, PathHunter beta-arrestin, luminescence, triplicate. activation, % at 11.2 µM. shares compounds with GPR151 activ. 6,700 tested, 0.3% active. 90 min; 0 = compound-well median, 100 = enzyme-acceptor control;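 active = mean percent activation in the counterscreen above 29.09%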;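 also: counterscreen on off-target GPR119 to flag nonselective hits from the GPR151 activator screen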
Large screens that a line does not name were inactive (follow-up assays come after a bar, where shown); ! = a repeat was not active. Only some compounds are listed: those with a hit (about 3.4% of all), similar ones and a draw of the others.

CCOC(=O)C1=C(N)N(c2ccc(OC)cc2)C2=C(C(=O)CC(C)(C)C2)C1c1cccnc1 (configuration not stated)	none
c1ccc(Nc2nc(NC3CC3)c3ncn(C4CCCCC4)c3n2)nc1	none
Clc1cccc(-c2cnn3c(NCc4cccs4)ccnc23)c1	none
COc1ccccc1NC(=O)N1CCC(c2nc(-c3cccc(C(F)(F)F)c3)no2)CC1	GPR151 activ 11 | GPR151 conf act inactive | GPR119 counter inactive
O=C(O)/C=C/c1cn(-c2ccccc2)nc1-c1cccc([N+](=O)[O-])c1	GPR151 activ 5.3 | GPR151 conf act inactive | GPR119 counter inactive
CC(C)(C)c1ccc(/C=N/Nc2ccc(S(N)(=O)=O)cc2[N+](=O)[O-])cc1	GPR151 activ 5.0 | GPR151 conf act inactive | GPR119 counter inactive
O=C(CSc1nnnn1-c1ccc(F)cc1F)N1CCOCC1	GPR151 activ 5.5 | GPR151 conf act inactive | GPR119 counter inactive
Cn1c(=O)oc2cc(S(=O)(=O)NC3CCN(Cc4ccccc4)CC3)ccc21	none
Cc1ccc(SCC(=O)NNC(=O)OC(C)(C)C)cc1	none
Clc1cccc(OCCn2cncn2)c1	none
COc1cc(OC)cc(C(=O)NC(C(=O)NCCc2ccccn2)C(C)C)c1 (configuration not stated)	none
Brc1ccc(-c2c[n+]3c(n2Cc2ccccc2)SCCC3)cc1	none
CCS(=O)(=O)NC(N)=NCCc1ccccc1	none
c1ccc(-n2cnc3c(Nc4ccc5c(c4)OCO5)nc(Nc4ccncn4)nc32)cc1	none
COc1ccc(C2CC(C(F)(F)F)n3ncc(C(=O)Nc4sc5c(c4C(=O)OC(C)C)CCCC5)c3N2)cc1OC (configuration not stated)	none
O=C1CS/C(=C/S(=O)(=O)c2ccc(Cl)cc2)N1	none
OCCCNc1ccc2ncc(-c3ccc(OC(F)(F)F)cc3)n2n1	none
COc1ccc(-c2nnc(NC(=O)c3ccccc3C)s2)c(OC)c1	GPR151 activ 5.8 | GPR151 conf act inactive | GPR119 counter inactive
c1ccc(Cc2nc(NCC3COc4ccccc4O3)c3c4c(sc3n2)CCCC4)cc1 (configuration not stated)	none
Clc1cccc(CN2CCN(c3nc4nonc4nc3NC3CC3)CC2)c1	GPR151 activ 11 | GPR151 conf act inactive | GPR119 counter inactive
CCOC(=O)n1nc(Cc2ccncc2)c2ccccc2c1=O	GPR151 activ 5.2 | GPR151 conf act inactive | GPR119 counter inactive
C=CCOc1ccc(C(=O)N(Cc2nc(-c3ccc(OC)c(OC)c3)no2)C(C)C)cc1	GPR151 activ 12 | GPR151 conf act inactive | GPR119 counter inactive
CCn1c(=O)c2ccccc2n2c(SCC(=O)NC3CCCCC3)nnc12	none
CCOC(=O)NN1CC(O)=C(c2nc(-c3ccc(Br)cc3)cs2)C1=N	none
CC(C)CC(NCCC(O)c1ccccc1)C(=O)O (configuration not stated)	GPR151 activ 8.3 | GPR151 conf act inactive | GPR119 counter inactive
NC[C@H]1O[C@H](O[C@H]2[C@H](O)[C@@H](O[C@H]3O[C@H](CO)[C@@H](O)[C@H](N)[C@H]3O)[C@H](N)C[C@@H]2N)[C@H](N)C[C@@H]1O	GPR151 activ 24! | GPR151 conf act inactive | GPR119 counter inactive
CCN1C(=O)/C(=C\C(C)=C\c2ccco2)SC1=S	none
COc1cc([N+](=O)[O-])cc(/C=N/NC(=O)c2cc(-c3ccccc3)n[nH]2)c1O	none
CCOC(=O)/C(C#N)=C/Nc1ccccc1NS(=O)(=O)c1ccc(C)c(C)c1	GPR151 activ 5.5 | GPR151 conf act inactive | GPR119 counter inactive
CCOc1ccc(Nc2nc(N3CCN(C)CC3)c3ccccc3n2)cc1	none
COc1ccc(-c2noc(CN(C(=O)c3ccccc3F)C(C)C)n2)cc1	GPR151 activ 5.4 | GPR151 conf act inactive | GPR119 counter inactive
COc1cccc(OC)c1C(=O)NCc1nc(-c2ccc(Cl)cc2)no1	GPR151 activ 8.0 | GPR151 conf act inactive | GPR119 counter inactive
CC(=O)NC(=S)NNC(=O)c1ccccc1I	none
Cc1nc(N2CCCCC2)c2c(C)c(C(=O)N3CCN(c4ccccc4)CC3)sc2n1	GPR151 activ 5.3 | GPR151 conf act inactive | GPR119 counter inactive
CCC(C)c1ccccc1OCCON1C(=O)CCC1=O (configuration not stated)	GPR151 activ 7.1 | GPR151 conf act inactive | GPR119 counter inactive
CC(=O)c1ccc(NC(=O)C2CCC(CNc3c(N4CCCCC4)c(=O)c3=O)CC2)cc1 (configuration not stated)	none
NC(=O)c1cn(-c2ccccc2)nc1-c1ccc(Cl)cc1	none
Clc1ccc(CSc2ncnc3nc[nH]c23)cc1	GPR151 activ 6.6 | GPR151 conf act inactive | GPR119 counter inactive
COc1cccn2c(C(=O)N3CCCC3)c(C(F)(F)F)nc12	none
O=C(N1CCCCCC1)N1CCN(C(=O)N2CCOCC2)CC1	GPR151 activ 5.8 | GPR151 conf act inactive | GPR119 counter inactive
Cc1c(NC(=O)CSc2ccc(C(C)(C)C)cc2)c(=O)n(-c2ccccc2)n1C	GPR151 activ 8.2 | GPR151 conf act inactive | GPR119 counter inactive
Cc1ccc(NC(=O)c2sc3nc(C)nc(N4CCN(c5ccccn5)CC4)c3c2C)c(Br)c1	GPR151 activ 8.8 | GPR151 conf act inactive | GPR119 counter inactive
CC(C)CC(NC(=O)C1CCC(C)CC1)C(=O)Nc1cccnc1 (configuration not stated)	GPR151 activ 7.4 | GPR151 conf act inactive | GPR119 counter inactive
CCOc1ccc(C(=O)NC2CC(C)(C)NC(C)(C)C2)cc1OCC	GPR151 activ 12 | GPR151 conf act inactive | GPR119 counter inactive
CCCN1C(=O)C[n+]2ccccc2C1C(=O)Nc1ccccc1C (configuration not stated)	GPR151 activ 12 | GPR151 conf act inactive | GPR119 counter inactive
COC(=O)C12Nc3ccccc3NC(c3ccccc3)=C1C(=O)C(=O)N2c1ccc(C)cc1 (configuration not stated)	none
Oc1ccc(CCNc2cc(NCc3ccc4c(c3)OCO4)ncn2)cc1	none
Cc1cc2c(Nc3ccccc3F)ncnc2s1	none
COc1ccc2[nH]cc(CCNC(=O)c3ccc(Br)cc3)c2c1	GPR151 activ 9.4 | GPR151 conf act inactive | GPR119 counter inactive
O=S(=O)(Nc1ccc(O)c(Br)c1)c1ccc(F)cc1	none
CCN1CCN(C2CCN(Cc3cccc([N+](=O)[O-])c3)CC2)CC1	none
